# In the supplement of paper PMC8728848:
# The full list was thinned out, with the strongest signals kept by preference.
# B1: GS13686A-pdi-553-26-553 (Parabacteroides distasonis) (protein)
# chain: NENPDKPTDDVNYNMNEPRLASTLRGGLIIEGNVEQRLKPLQIDFYSQMTVDGGGWGTKNYIQDDEWNNLVWEEYLKQIASINIVIRSLTEKDKDAYANTIAFARIWRVYVHTLAADKFGPMPFPAYEIVEANPPYKSLKDIYDEYFRELDAAINGFNDSAQPIFSDAGIDLIYKNDVSKWKRFANSLRLRLAVRLTEVDQEKCIAEANAAISSPAGLISDKADNAYMPPKADGSWGQDYNYTMFQITWSGPICMSKSVEKLVTNIGGVAWPQGVVNQTSGVAVSSVHPEKVDPRAPKIFQPGIENGDWKGLVYGPKAEEANTGIYQSKQCAELGFIIKDGYPYKSRPYDLFLSEEVHFLKAELYARGFIAGDAKSEYEAGVRASFATWGVTSEVDDYLTSTEKNEAGTSARYDDQQGAGNTALEKIITQKYIAGIPDLAQEGWNDKRRLNLPRLDVAVYRDQAVYNNNDKDILKSANFIKRMRYPTKESLINATEYEKGKSMLGGKGDIVSTPLWWDKNSNYCTSSK
# Tests used:
# Assay in all cases: glycan array binding signal (z-score within array); higher = stronger binding
# Details in all cases: glycan notation: IUPAC condensed, linker removed
# [1] = biological target: Gal(b1-4)GlcNAc(b1-6)[Gal(b1-4)GlcNAc(b1-3)]GalNAc
# In short: (§1)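 Negative Z-scores can be read as non-binding. The Z-score is calculated within each array and then averaged across arrays of one protein sequence at different concentrations or buffers and across linkers. Arrays, 3228 in all, were curated from the Consortium for Functional Glycomics database and kept only where the protein sequence was available.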
# [2] = biological target: Gal3S(b1-4)[Fuc(a1-3)]Glc6S
# In short: as §1
# Gal6S(b1-3)GlcNAc = biological target: Gal6S(b1-3)GlcNAc
# In short: as §1
# Gal6S(b1-4)GlcNAc6S = biological target: Gal6S(b1-4)GlcNAc6S
# In short: as §1
# GalNAc(b1-4)Gal(b1-4)Glc = biological target: GalNAc(b1-4)Gal(b1-4)Glc
# In short: as §1
# [3] = biological target: GalNAc(b1-4)GlcNAc(b1-3)GalNAc(b1-4)GlcNAc
# In short: as §1
# [4] = biological target: GlcNAc(b1-2)[GlcNAc(b1-4)]Man(a1-3)[GlcNAc(b1-4)][GlcNAc(b1-2)[GlcNAc(b1-6)]Man(a1-6)]Man(b1-4)GlcNAc(b1-4)GlcNAc
# In short: as §1
# GlcNAc(b1-4)GlcNAc = biological target: GlcNAc(b1-4)GlcNAc
# In short: as §1
# [5] = biological target: GlcNAc(b1-6)Gal(b1-4)GlcNAc
# In short: as §1
# [6] = biological target: Man(a1-2)Man(a1-2)Man(a1-6)[Man(a1-3)]Man
# In short: as §1
# Man(a1-2)Man(a1-3)Man = biological target: Man(a1-2)Man(a1-3)Man
# In short: as §1
# Man(a1-6)Man = biological target: Man(a1-6)Man
# In short: as §1
# MurNAc(b1-4)GlcNAc = biological target: MurNAc(b1-4)GlcNAc
# In short: as §1
# [7] = biological target: Neu5Ac(a2-3)Gal(b1-3)GalNAc(b1-4)[Neu5Ac(a2-3)]Gal(b1-4)Glc
# In short: as §1
# [8] = biological target: Neu5Ac(a2-3)Gal(b1-3)GlcNAc(b1-2)Man(a1-3)[Neu5Ac(a2-3)Gal(b1-3)GlcNAc(b1-2)Man(a1-6)]Man(b1-4)GlcNAc(b1-4)GlcNAc
# In short: as §1
# [9] = biological target: Neu5Ac(a2-3)Gal(b1-3)GlcNAc(b1-3)Gal(b1-4)GlcNAc
# In short: as §1
# [10] = biological target: Neu5Ac(a2-3)Gal(b1-3)GlcNAc(b1-6)GalNAc
# In short: as §1
# [11] = biological target: Neu5Ac(a2-3)Gal(b1-3)[Fuc(a1-4)]GlcNAc(b1-3)Gal(b1-3)[Fuc(a1-4)]GlcNAc
# In short: as §1
# [12] = biological target: Neu5Ac(a2-3)Gal(b1-3)[Neu5Ac(a2-6)]GlcNAc(b1-3)[Fuc(a1-3)[Gal(b1-4)]GlcNAc(b1-6)]Gal(b1-4)Glc
# In short: as §1
# [13] = biological target: Neu5Ac(a2-3)Gal(b1-4)GlcNAc(b1-2)Man(a1-3)[Neu5Ac(a2-6)Gal(b1-4)GlcNAc(b1-2)Man(a1-6)]Man(b1-4)GlcNAc(b1-4)GlcNAc
# In short: as §1
# [14] = biological target: Neu5Ac(a2-3)Gal(b1-4)GlcNAc(b1-2)[Neu5Ac(a2-3)Gal(b1-4)GlcNAc(b1-4)]Man(a1-3)[GlcNAc(b1-4)][Neu5Ac(a2-3)Gal(b1-4)GlcNAc(b1-2)[Neu5Ac(a2-3)Gal(b1-4)GlcNAc(b1-6)]Man(a1-6)]Man(b1-4)GlcNAc(b1-4)GlcNAc
# In short: as §1
# [15] = biological target: Neu5Ac(a2-3)Gal(b1-4)GlcNAc(b1-3)Gal(b1-3)GlcNAc
# In short: as §1
# Neu5Ac(a2-6)Gal = biological target: Neu5Ac(a2-6)Gal
# In short: as §1
# [16] = biological target: Neu5Ac(a2-6)Gal(b1-3)GlcNAc(b1-3)[Gal(b1-4)GlcNAc(b1-6)]Gal(b1-4)Glc
# In short: as §1
# [17] = biological target: Neu5Ac(a2-6)Gal(b1-4)GlcNAc(b1-2)Man(a1-3)[Man(a1-6)]Man(b1-4)GlcNAc(b1-4)GlcNAc
# In short: as §1
# [18] = biological target: Neu5Ac(a2-6)Gal(b1-4)GlcNAc(b1-2)Man(a1-3)[Neu5Ac(a2-6)Gal(b1-4)GlcNAc(b1-2)Man(a1-6)]Man(b1-4)GlcNAc(b1-4)[Fuc(a1-6)]GlcNAc
# In short: as §1
# [19] = biological target: Neu5Ac(a2-6)Gal(b1-4)GlcNAc(b1-2)Man(a1-6)[Gal(b1-4)GlcNAc(b1-2)Man(a1-3)]Man(b1-4)GlcNAc(b1-4)GlcNAc
# In short: as §1
# [20] = biological target: Neu5Gc(a2-3)Gal(b1-4)[Fuc(a1-3)]GlcNAc
# In short: as §1
# [21] = biological target: Neu5Gc(a2-8)Neu5Gc(a2-3)Gal(b1-4)GlcNAc(b1-3)Gal(b1-4)GlcNAc
# In short: as §1
binder,measurement,setting,value
B1,glycan array binding signal (z-score),[1],-0.002
same,glycan array binding signal (z-score),[2],0.425
same,glycan array binding signal (z-score),Gal6S(b1-3)GlcNAc,22.6
same,glycan array binding signal (z-score),Gal6S(b1-4)GlcNAc6S,-0.176
same,glycan array binding signal (z-score),GalNAc(b1-4)Gal(b1-4)Glc,0.208
same,glycan array binding signal (z-score),[3],0.492
same,glycan array binding signal (z-score),[4],-0.24
same,glycan array binding signal (z-score),GlcNAc(b1-4)GlcNAc,-0.294
same,glycan array binding signal (z-score),[5],-0.023
same,glycan array binding signal (z-score),[6],-0.073
same,glycan array binding signal (z-score),Man(a1-2)Man(a1-3)Man,-0.226
same,glycan array binding signal (z-score),Man(a1-6)Man,0.458
same,glycan array binding signal (z-score),MurNAc(b1-4)GlcNAc,-0.226
same,glycan array binding signal (z-score),[7],-0.071
same,glycan array binding signal (z-score),[8],-0.099
same,glycan array binding signal (z-score),[9],-0.307
same,glycan array binding signal (z-score),[10],3.88
same,glycan array binding signal (z-score),[11],-0.153
same,glycan array binding signal (z-score),[12],-0.086
same,glycan array binding signal (z-score),[13],1.01
same,glycan array binding signal (z-score),[14],0.051
same,glycan array binding signal (z-score),[15],-0.389
same,glycan array binding signal (z-score),Neu5Ac(a2-6)Gal,-0.025
same,glycan array binding signal (z-score),[16],2
same,glycan array binding signal (z-score),[17],0.341
same,glycan array binding signal (z-score),[18],0.391
same,glycan array binding signal (z-score),[19],0.126
same,glycan array binding signal (z-score),[20],0.009
same,glycan array binding signal (z-score),[21],-0.323
